Measured values from PubChem BioAssay (NCATS).
Records with an inconclusive call do not appear. Calls of active or inactive are those of the source. Unless noted, calls follow the shape of the full dose curve.

Key:
[1] = qHTS for Inhibitors of the Functional Ribonucleoprotein Complex (vRNP) of Lassa (LASV) Arenavirus: LASV Primary Screen - GLuc reporter signal (AID 1347082; calls by dose curve; tested in HEK293 reporter line; also: nearly all actives have a fitted effect of over 60% in size; as to activity change, negative = inhibition: series mostly up to about 57 µM)
[2] = qHTS for Inhibitors of the Functional Ribonucleoprotein Complex (vRNP) of Lassa (LASV) Arenavirus: Viability assay - alamar blue signal for LASV Primary Screen (AID 1347083; calls by dose curve; tested in HEK293 reporter line; also: nearly all actives have a fitted effect of over 80% in size; as to activity change, negative = reduced viability: series mostly up to about 57 µM)
[3] = qHTS for Inhibitors of the Functional Ribonucleoprotein Complex (vRNP) of Lymphocytic Choriomeningitis Arenaviruses (LCMV): Viability assay - alamar blue signal for LCMV Primary Screen (AID 1347085; calls by dose curve; tested in HEK293 reporter line; also: nearly all actives have a fitted effect of over 80% in size; as to activity change, negative = lower viability: series mostly up to about 57 µM)
[4] = molecular target: Nucleoprotein (Lymphocytic choriomeningitis virus (strain Armstrong)) (UniProt P09992); assay: qHTS for Inhibitors of the Functional Ribonucleoprotein Complex (vRNP) of Lymphocytic Choriomeningitis Arenaviruses (LCMV): LCMV Primary Screen - GLuc reporter signal (AID 1347086); also: nearly all actives have a fitted effect of over 70% in size; as to activity change, negative = inhibition: series mostly up to about 57 µM
Sequence of Nucleoprotein (Lymphocytic choriomeningitis virus (strain Armstrong)) (P09992 whole entry, looked up): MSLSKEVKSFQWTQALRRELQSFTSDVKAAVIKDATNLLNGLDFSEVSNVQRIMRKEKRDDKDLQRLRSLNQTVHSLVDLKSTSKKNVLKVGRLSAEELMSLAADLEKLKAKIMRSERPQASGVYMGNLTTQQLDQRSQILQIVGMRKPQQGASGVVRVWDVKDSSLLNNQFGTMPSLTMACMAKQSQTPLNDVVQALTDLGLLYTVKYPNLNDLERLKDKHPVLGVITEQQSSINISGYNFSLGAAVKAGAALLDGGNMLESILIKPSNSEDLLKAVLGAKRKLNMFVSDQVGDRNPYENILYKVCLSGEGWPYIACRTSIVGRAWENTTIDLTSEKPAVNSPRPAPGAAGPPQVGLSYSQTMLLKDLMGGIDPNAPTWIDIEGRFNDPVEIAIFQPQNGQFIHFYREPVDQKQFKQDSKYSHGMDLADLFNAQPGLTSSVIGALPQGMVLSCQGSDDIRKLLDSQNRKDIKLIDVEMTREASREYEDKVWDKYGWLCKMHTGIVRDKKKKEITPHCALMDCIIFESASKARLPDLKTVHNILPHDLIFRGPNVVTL
% is scaled to controls: 0 for no effect and ±100 for the full control effect; potency is read from the fitted curve at half-maximal effect.

CN(C)CCc1c[nH]c2ccc(Cn3cncn3)cc12
inactive: Potency [1] | Potency [2] | Potency [3] | Potency [4]

CCN1CCCC1CNC(=O)c1cc(S(=O)(=O)CC)c(N)cc1OC (centres undefined)
inactive: Potency [1] | Potency [2] | Potency [3] | Potency [4]

CCCCCCCCCCCCCCCCN
inactive: Potency [1] | Potency [2] | Potency [3] | Potency [4]

Cc1c(NC(C)C)c(=O)n(-c2ccccc2)n1C
inactive: Potency [1] | Potency [2] | Potency [3] | Potency [4]

c1ccc2c(c1)CCCC2C1=NCCN1 (centres undefined)
inactive: Potency [1] | Potency [2] | Potency [3] | Potency [4]

COc1ccc2cc([C@H](C)C(=O)O)ccc2c1
inactive: Potency [1] | Potency [2] | Potency [3] | Potency [4]

Cc1nc2ccccn2c(=O)c1CCN1CCC(C(=O)c2ccc(F)cc2)CC1
inactive: Potency [1] | Potency [2] | Potency [3] | Potency [4]

O=C(O)CCCCC1CCSS1 (centres undefined)
inactive: Potency [1] | Potency [2] | Potency [3] | Potency [4]

Cc1ncc([N+](=O)[O-])n1CC(O)CCl (centres undefined)
inactive: Potency [1] | Potency [2] | Potency [3] | Potency [4]

COc1ccc(-c2ccc3cc(C(=O)O)ccc3c2)cc1C12CC3CC(CC(C3)C1)C2
inactive: Potency [1] | Potency [2] | Potency [3] | Potency [4]

Cc1cccc(C)c1NC(=O)c1cc(S(N)(=O)=O)c(Cl)cc1O
inactive: Potency [1] | Potency [2] | Potency [3] | Potency [4]

C[N+](C)(C)CC(O)CC(=O)[O-] (centres undefined)
inactive: Potency [1] | Potency [2] | Potency [3] | Potency [4]

CCOC(=O)O[C@]1(C(=O)OCCl)CC[C@H]2[C@@H]3CCC4=CC(=O)C=C[C@]4(C)[C@H]3[C@@H](O)C[C@@]21C
inactive: Potency [1] | Potency [2] | Potency [3] | Potency [4]

CN1C(C(=O)Nc2ccccn2)=C(O)c2sccc2S1(=O)=O
inactive: Potency [1] | Potency [2] | Potency [3] | Potency [4]

CC(=O)N[C@@H](CCC(=O)O)C(=O)O
inactive: Potency [1] | Potency [2] | Potency [3] | Potency [4]

O=C1OC(CN2CCOCC2)CN1/N=C/c1ccc([N+](=O)[O-])o1 (centres undefined)
inactive: Potency [1] | Potency [2] | Potency [3] | Potency [4]

CC(C)(C)NCC(O)COc1ccc(NC(=O)NC2CCCCC2)cc1 (centres undefined)
inactive: Potency [1] | Potency [2] | Potency [3] | Potency [4]

Cn1c(=O)c2[nH]c(Br)nc2n(C)c1=O
inactive: Potency [1] | Potency [2] | Potency [3] | Potency [4]

CC(=O)N/N=C/c1ccc([N+](=O)[O-])o1
inactive: Potency [1] | Potency [2] | Potency [3] | Potency [4]

CCOC(N)=O
inactive: Potency [1] | Potency [2] | Potency [3] | Potency [4]

O=C(O)Cc1cccc(-c2cc(CCCCCCc3ccc(O[C@H]4O[C@H](CO)[C@@H](O)[C@H](O)[C@@H]4O)c(-c4cccc(CC(=O)O)c4)c3)ccc2O[C@H]2O[C@H](CO)[C@@H](O)[C@H](O)[C@@H]2O)c1
inactive: activity change, negative = inhibition [1] 1.7% [at 0.757 µM] | activity change, negative = reduced viability [2] 10.5% [at 0.757 µM] | activity change, negative = lower viability [3] 2.8% [at 0.757 µM] | activity change, negative = inhibition [4] 2.06% [at 0.757 µM]

CCCCCCn1c(=O)c2c(ncn2C)n(C)c1=O
inactive: Potency [1] | Potency [2] | Potency [3] | Potency [4]

CCC1(C)CC(=O)NC1=O (centres undefined)
inactive: Potency [1] | Potency [2] | Potency [3] | Potency [4]

COc1ccc2c(c1)CCCC2=O
inactive: Potency [1] | Potency [2] | Potency [3] | Potency [4]

CCC[C@@H]1C[C@@H](C(=O)N[C@@H]([C@H]2O[C@H](SC)[C@H](O)[C@@H](O)[C@H]2O)[C@@H](C)O)N(C)C1
inactive: Potency [1] | Potency [2] | Potency [3] | Potency [4]

CN1C(CSCC(F)(F)F)Nc2cc(Cl)c(S(N)(=O)=O)cc2S1(=O)=O (centres undefined)
inactive: Potency [1] | Potency [2] | Potency [3] | Potency [4]

CO/N=C(/C(=O)N[C@@H]1C(=O)N2C(C(=O)OCOC(=O)C(C)(C)C)=C(C)CS[C@H]12)c1csc(N)n1
inactive: Potency [1] | Potency [2] | Potency [3] | Potency [4]

O=C(NCN1CCOCC1)c1cnccn1
inactive: Potency [1] | Potency [2] | Potency [3] | Potency [4]

C[C@@H]1O[C@@H](O[C@H]2CC[C@@]3(C)[C@H](CC[C@@H]4[C@H]3C[C@@H](O)[C@]3(C)[C@@H](C5=CC(=O)OC5)CC[C@]43O)C2)C[C@H](O)[C@@H]1O[C@H]1C[C@H](O)[C@H](O[C@H]2C[C@H](O)[C@@H](O)[C@@H](C)O2)[C@H](C)O1 (stereo in doubt)
active: Potency [1] 559 nM | Potency [2] 352 nM | Potency [3] 396 nM | Potency [4] 444 nM

O=C(O)Cn1c(=O)n(Cc2ccc(Br)cc2F)c(=O)c2ccc(Cl)cc21
inactive: Potency [1] | Potency [2] | Potency [3] | Potency [4]

O=C(N[C@H](CO)[C@H](O)c1ccc([N+](=O)[O-])cc1)C(Cl)Cl
inactive: Potency [1] | Potency [2] | Potency [3] | Potency [4]

NC(=O)NC1N=C([O][Al])NC1=O (centres undefined)
inactive: Potency [1] | Potency [2] | Potency [3] | Potency [4]

CCCCCCCCCCC[C@@H](C[C@@H]1OC(=O)[C@H]1CCCCCC)OC(=O)[C@H](CC(C)C)NC=O
inactive: Potency [1] | Potency [2] | Potency [3] | Potency [4]

CN1CCC[C@@H]1c1cccnc1
inactive: Potency [1] | Potency [2] | Potency [3] | Potency [4]

C[C@](N)(Cc1ccc(O)cc1)C(=O)O
inactive: Potency [1] | Potency [2] | Potency [3] | Potency [4]

O=C(O)CCc1nc2ccccc2[nH]1
inactive: Potency [1] | Potency [2] | Potency [3] | Potency [4]

CC(C)NNC(=O)c1ccncc1
inactive: Potency [1] | Potency [2] | Potency [3] | Potency [4]

O=C(c1ccco1)N1CCNCC1
inactive: Potency [1] | Potency [2] | Potency [3] | Potency [4]

C1COC(NC(C2CC2)C2CC2)=N1
inactive: Potency [1] | Potency [2] | Potency [3] | Potency [4]

CCCCCC[C@@H](CCC)C(=O)O
inactive: Potency [1] | Potency [2] | Potency [3] | Potency [4]

CC(O)CCCCn1c(=O)c2c(ncn2C)n(C)c1=O (centres undefined)
inactive: Potency [1] | Potency [2] | Potency [3] | Potency [4]

CC(=O)O[C@]1(C(C)=O)CC[C@H]2[C@@H]3C[C@H](C)C4=CC(=O)CC[C@]4(C)[C@H]3CC[C@@]21C
inactive: Potency [1] | Potency [2] | Potency [3] | Potency [4]

CCCCCCCCCCCCCCCCOP(=O)([O-])OCC[N+](C)(C)C
inactive: Potency [1] | Potency [2] | Potency [3] | Potency [4]

CC(=O)N[C@@H](CC(C)C)C(=O)O
inactive: Potency [1] | Potency [2] | Potency [3] | Potency [4]

Cc1ccc(C(=O)C(C)CN2CCCCC2)cc1 (centres undefined)
inactive: Potency [1] | Potency [2] | Potency [3] | Potency [4]

Cc1cc(O)c2c(O)c3c(O)cccc3cc2c1
inactive: Potency [1] | Potency [2] | Potency [3] | Potency [4]

O=C(c1ccccc1)C(O)c1ccccc1 (centres undefined)
inactive: Potency [1] | Potency [2] | Potency [3] | Potency [4]

CCO[C@H](Cc1ccc(OCCc2ccc(OS(C)(=O)=O)cc2)cc1)C(=O)O
inactive: Potency [1] | Potency [2] | Potency [3] | Potency [4]

CC(=O)Oc1cc(C(C)C)c(OCCN(C)C)cc1C
inactive: Potency [1] | Potency [2] | Potency [3] | Potency [4]

NC(=O)NS(=O)(=O)c1ccc(Cl)cc1
inactive: Potency [1] | Potency [2] | Potency [3] | Potency [4]

CC(=O)NO
inactive: Potency [1] | Potency [2] | Potency [3] | Potency [4]

COc1ccccc1OCC1CNC(=O)O1 (centres undefined)
inactive: Potency [1] | Potency [2] | Potency [3] | Potency [4]

O=C(CN1CCNCC1)NC1CCCCC1
inactive: Potency [1] | Potency [2] | Potency [3] | Potency [4]

O=C(O)Cc1csc(-c2ccc(Cl)cc2)n1
inactive: Potency [1] | Potency [2] | Potency [3] | Potency [4]

COc1cccc(OC)c1C(=O)N[C@@H]1C(=O)N2[C@@H]1SC(C)(C)[C@@H]2C(=O)O
inactive: Potency [1] | Potency [2] | Potency [3] | Potency [4]

C[C@@H]1O[C@@H](OC[C@H]2O[C@@H](Oc3c(-c4ccc(O)c(O)c4)oc4cc(O)cc(O)c4c3=O)[C@H](O)[C@@H](O)[C@@H]2O)[C@H](O)[C@H](O)[C@H]1O
inactive: Potency [1] | Potency [2] | Potency [3] | Potency [4]

CCCCCCCCCCCCCCCC(=O)OC(C)C
inactive: Potency [1] | Potency [2] | Potency [3] | Potency [4]

COC(=O)C1=C(C)NC(C)=C(C(=O)OCCc2ccc(N3CCN(C(c4ccccc4)c4ccccc4)CC3)cc2)C1c1cccc([N+](=O)[O-])c1 (centres undefined)
inactive: Potency [1] | Potency [2] | Potency [3] | Potency [4]

CCc1cccc(CC)c1NC(=O)CN(CC(=O)O)CC(=O)O
inactive: Potency [1] | Potency [2] | Potency [3] | Potency [4]

CSCC[C@H](NC(=O)[C@H](Cc1c[nH]c2ccccc12)NC(=O)CCNC(=O)OC(C)(C)C)C(=O)N[C@@H](CC(=O)O)C(=O)N[C@@H](Cc1ccccc1)C(N)=O
inactive: Potency [1] | Potency [2] | Potency [3] | Potency [4]

Cc1c(C(C)C)c(=O)n(-c2ccccc2)n1C
inactive: Potency [1] | Potency [2] | Potency [3] | Potency [4]

NC1CCN(c2nc3c(cc2F)c(=O)c(C(=O)O)cn3-c2ccc(F)cc2F)C1 (centres undefined)
inactive: Potency [1] | Potency [2] | Potency [3] | Potency [4]

Cc1ccc(-c2ccccc2C#N)cc1
inactive: Potency [1] | Potency [2] | Potency [3] | Potency [4]

C#C[C@]1(O)CC[C@H]2[C@@H]3CCC4=CC(=O)CC[C@@H]4[C@H]3CC[C@@]21CC
inactive: Potency [1] | Potency [2] | Potency [3] | Potency [4]

Cn1c(=O)c2c(ncn2CCO)n(C)c1=O
inactive: Potency [1] | Potency [2] | Potency [3] | Potency [4]

C/C(=N\O)[C@@H](C)NCC(C)(C)CN[C@H](C)/C(C)=N/O
inactive: Potency [1] | Potency [2] | Potency [3] | Potency [4]
